Measured values taken from PubChem BioAssay (EPA / NIEHS).
Results filed as inconclusive are left out. Some compounds were tested as several samples or in several runs, with calls that do not always agree. Active and inactive are the calls of the source. The calls were made as follows: active = hit-call score of the fitted dose curve at least 0.9, where 1 is the maximum; inconclusive = response in the unintended direction; inactive = score below 0.9.

target: human IkappaB Kinase alpha (IKKa), CHUK (gene 1147) (UniProt O15111); experiment: NVS_ENZ_hIKKa: NovaScreen (NVS) Enzymatic Assay for human IkappaB Kinase alpha (IKKa) (AID 2283167)
Sequence (O15111 whole entry, looked up): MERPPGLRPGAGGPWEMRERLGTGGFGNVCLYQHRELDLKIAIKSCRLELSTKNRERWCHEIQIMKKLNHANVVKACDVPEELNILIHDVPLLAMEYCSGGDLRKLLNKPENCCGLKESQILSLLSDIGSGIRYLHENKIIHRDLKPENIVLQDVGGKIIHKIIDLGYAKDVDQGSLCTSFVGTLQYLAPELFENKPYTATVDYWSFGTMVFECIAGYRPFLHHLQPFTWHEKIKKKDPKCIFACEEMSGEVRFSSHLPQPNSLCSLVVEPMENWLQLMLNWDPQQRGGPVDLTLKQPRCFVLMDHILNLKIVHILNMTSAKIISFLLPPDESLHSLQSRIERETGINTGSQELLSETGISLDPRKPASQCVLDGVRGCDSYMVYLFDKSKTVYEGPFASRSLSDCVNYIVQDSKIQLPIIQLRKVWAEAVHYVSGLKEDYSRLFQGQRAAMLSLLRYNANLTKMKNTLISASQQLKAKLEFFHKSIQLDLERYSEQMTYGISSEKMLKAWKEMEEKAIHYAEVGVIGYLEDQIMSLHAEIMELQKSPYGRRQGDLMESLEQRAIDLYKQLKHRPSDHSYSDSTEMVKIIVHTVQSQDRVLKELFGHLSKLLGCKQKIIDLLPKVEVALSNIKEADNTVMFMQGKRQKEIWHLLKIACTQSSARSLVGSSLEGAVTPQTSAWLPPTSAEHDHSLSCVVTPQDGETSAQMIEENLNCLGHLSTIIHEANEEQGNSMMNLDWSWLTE
Protocol: NVS_ENZ_hIKKa is a biochemical, single-readout assay that uses extracted gene-proteins in a cell-free assay. Measurements were taken 1 hour after chemical dosing in a 384-well plate.NVS_ENZ_hIKKa is one of one assay component(s) measured or calculated from the NVS_ENZ_hIKKa assay. It is designed to make measurements of enzyme activity, a form of enzyme reporter, as detected with fluorescence intensity signals by Fluorescence and electrophoretic mobility shift technology.Data from the assay component NVS_ENZ_hIKKa was analyzed into 1 assay endpoint. This assay endpoint, NVS_ENZ_hIKKa, was analyzed in the positive analysis fitting direction relative to DMSO as the negative control and baseline of activity. Using a type of enzyme reporter, loss-of-signal activity can be used to understand changes in the enzymatic activity as they relate to the gene CHUK. Furthermore, this assay endpoint can be referred to as a primary readout, because this assay has produced multiple assay endpoints where this one serves a enzymatic activity function. To generalize the intended target to other relatable targets, this assay endpoint is annotated to the kinase intended target family, where the subfamily is serine/threonine kinase.
Binding assays used specific radioligands (tritiated, iodinated) with non-radioactive competitive displacement ligands in agonist or antagonist protocols (as indicated) and various reference compounds and inhibitors to titrate specific binding to receptors and transporters. Most enzyme assays (CYPs, kinases, phosphatases, proteases, HDACs) used recombinant protein and specific substrates (fluorescence mostly, some colorimetric and radioactive) and inhibitors, followed by a biochemical separation of substrate and product. All assays for the biochemical HTS were initially run in duplicate at a single concentration (10 uM for CYP450 assays and 25 uM for all others). Assay-chemical combinations meeting a pre-defined threshold (e.g., 30% inhibition and other criteria defined below) were then run in singleton concentration-response format with maximum concentration of 20 uM for CYPs and 50 uM for all others. Each assay was run with positive and negative controls, and concurrent controls on every plate. The follow-up (secondary) screen tested active chemical-pairs in concentration series, as well as a few additional assays not tested in the primary screen, some selected negative inactives, and several cases re-run in the concentration series for confirmatory purposes.

Row | SMILES | outcome | AC50
1 | CCCC(CCC)C(=O)O | inactive | 
2 | CC/C(=C(\c1ccccc1)c1ccc(OCCN(C)C)cc1)c1ccccc1 | inactive | 
3 | CCCCCCCCCCCCc1ccccc1S(=O)(=O)O |  | 31.7 µM (active)
4 | O=C(OCCOCCOC(=O)c1ccccc1)c1ccccc1 | inactive | 
5 | O=c1[nH]cnc2c1ncn2[C@H]1CC[C@@H](CO)O1 | inactive | 
6 | S=C(S)NCCNC(=S)S.[Mn+2].[S-]C([S-])=NCCN=C([S-])[S-].[Zn+2] | inactive | 18.2 µM (active)
7 | CCc1c(C(=O)NN2CCCCC2)nn(-c2ccc(Cl)cc2Cl)c1-c1ccc(Br)cc1 | inactive | 
8 | S=C([S-])NCCNC(=S)[S-].[Mn+2] |  | 30.1 µM (active)
9 | CCCCCCCC/C=C\CCCCCCCC(=O)OC[C@@H](O)[C@H]1OC[C@H](O)[C@H]1O | inactive | 
10 | CCN(CC)CCNc1ccc(CNC=O)c2sc3ccc(OC)cc3c(=O)c12 | inactive | 
11 | CN(C)c1ccc(N=NS(=O)(=O)O)cc1 | inactive | 
